Assay results published in PubChem BioAssay (NCI).
About 83,000 compounds went through this panel and 20% of them were active in at least one assay; those are over-represented in the sample as a whole.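 Values shown are percent growth following 48 h exposure of cells in 96-well plates to a single concentration of compound; below 10 was considered active.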 Unmarked numbers belong to inactive results. Activity calls are given as the source filed them.

Columns and labels:
Experiment in all cases: NCI-60 one-dose screen, 48 h (100 = growth as untreated, 0 = no growth, -100 = all killed)
Conditions in all cases: 10 µM unless noted
HCT-15 colon = test system: HCT-15 colon
HT29 colon = test system: HT29 colon
SNB-75 CNS = test system: SNB-75 CNS
SNB-19 CNS = test system: SNB-19 CNS
U251 CNS = test system: U251 CNS
PC-3 prostate = test system: PC-3 prostate
SK-MEL-5 melanoma = test system: SK-MEL-5 melanoma
UACC-62 melanoma = test system: UACC-62 melanoma
LOX IMVI melanoma = test system: LOX IMVI melanoma
SK-MEL-28 melanoma = test system: SK-MEL-28 melanoma
SK-MEL-2 melanoma = test system: SK-MEL-2 melanoma
EKVX NSCLC = test system: EKVX NSCLC
SN12C renal = test system: SN12C renal
UO-31 renal = test system: UO-31 renal
TK-10 renal = test system: TK-10 renal
ACHN renal = test system: ACHN renal
CAKI-1 renal = test system: CAKI-1 renal
A498 renal = test system: A498 renal
CCRF-CEM leukemia = test system: CCRF-CEM leukemia
MOLT-4 leukemia = test system: MOLT-4 leukemia

Row | Structure (SMILES) | growth (HCT-15 colon) | growth (HT29 colon) | growth (SNB-75 CNS) | growth (SNB-19 CNS) | growth (U251 CNS) | growth (PC-3 prostate) | growth (SK-MEL-5 melanoma) | growth (UACC-62 melanoma) | growth (LOX IMVI melanoma) | growth (SK-MEL-28 melanoma) | growth (SK-MEL-2 melanoma) | growth (EKVX NSCLC) | growth (SN12C renal) | growth (UO-31 renal) | growth (TK-10 renal) | growth (ACHN renal) | growth (CAKI-1 renal) | growth (A498 renal) | growth (CCRF-CEM leukemia) | growth (MOLT-4 leukemia)
1 | CC(C)=CC[C@@H]1CC2(CC=C(C)C)C(=O)C(OC3(C(=O)c4ccccc4)C(=O)C4(CC=C(C)C)C[C@@H](CC=C(C)C)C(C)(C)C(CC=C(C)C)(C4=O)C3=O)(C(=O)c3ccccc3)C(=O)C(CC=C(C)C)(C2=O)C1(C)C (some centres undefined) | 5.15% (active) | -16.1% (active) | 37.6% | 11.6% | 5.76% (active) | -17.3% (active) | -77.5% (active) | -71.3% (active) | 1.63% (active) | 14.9% | -46.8% (active) | 2.26% (active) | -17.9% (active) | -7.33% (active) | 3.06% (active) | 4.64% (active) | 11.5% | -58% (active) | 3.78% (active) | -11.9% (active)
2 | COc1ccc(C(=O)C(CN(C)C)c2ccc(OC)cc2)cc1 (centres undefined) | 30.4% | 13.2% | 64.7% | 90.7% | 69.2% | 39.1% | 95.5% | 32.1% | 31.3% | 79% | 75.1% | 90.7% | 62.5% | 67.9% | 52% | 54.1% | 73.9% | 64.4% | 3.8% (active) | 52.9%
3 | CN1C(=O)N(C)C2C1NN=c1s/c(=C\c3ccc(C(F)(F)F)cc3)c(=O)n12 (centres undefined) | 24.2% | 9.64% (active) | 7.43% (active) | 30% | 21.6% | 18.8% | 4.36% (active) | 26.7% | 36.6% | 60.4% | 47.7% | 45.2% | 41.2% | 49.6% | 55.5% | 44.6% | 29.6% | 18.4% | 11.7% | 37.2%
4 | CCOC(=O)N1C2CCC(C2)N1C(=O)OCC | 106% | 107% | 71.6% | 100% | 99.1% | 105% | 104% | 98.2% | 99.7% | 97.4% | 99% | 113% | 105% | 95.6% | 94.7% | 106% | 106% | 115% | 100% | 93%
5 | COc1ccc2c(c1)C1=NN(C(=O)CO)[C@H](c3ccc(OC(F)(F)F)cc3)[C@@H]1CC2 | 84.7% | 92.3% | 90.3% | 93.4% | 87.3% | 72.9% | 83.4% | 76.3% | 88.7% | 121% | 89.5% | 94.3% | 99.6% | 53.5% | 162% | 87.9% | 116% | 94.4% | 129% | 86.9%
6 | COC1(OC)C2(Cl)CCC1(Cl)C(Cl)=C2Cl | 95% | 101% | 95.6% | 105% | 97.8% | 100% | 102% | 101% | 94.2% | 107% | 95.2% | 104% | 96.8% | 94.6% | 119% | 109% | 109% | 91% | 103% | 105%
7 | CCN1C(=O)N(CC)C2C1N=C(SC)N2/N=C/C=C/c1ccccc1OC (centres undefined) | 7.58% (active) | 3.96% (active) | 44.6% | 15.4% | 16.1% | 18.4% | 0.74% (active) | 30.5% | 14.6% | 51.5% | 26.5% | 23.4% | 26.5% | 41.8% | 46.8% | 23.2% | 25% | 15.1% | 12.5% | 14.7%
8 | CC(=O)CC(c1ccc([N+](=O)[O-])cc1)c1c(O)c2ccccc2oc1=O (centres undefined) | 110% | 106% | 81.7% | 109% | 104% | 92% | 91.9% | 100% | 101% | 113% | 97% | 108% | 92.2% | 76.7% | 105% | 98.1% | 94.1% | 70.3% |  | 100%
